The supplement of paper PMC10849652
Targets with a hit are over-represented here; the source holds about 7,900 in all. About 0.6% of all pairs of compound and target were hits.

What was measured:
Assay in all cases: log2 fold change, soluble protein after heating vs DMSO (PISA); higher = thermal stabilisation; K562 cells, 10 uM, 30 min; active = over 0.2 and 3.5 SD of the protein, either way, in both replicates (recomputed)
[1] = compound: COC1=CC=C(C=C1)CN2C=CC3=C2C=C(C=C3)C(=O)NO
Procedure, shortened: (§1)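 Values are thermal stability changes relative to control samples and are taken from duplicates. They are stated as log2 fold changes. Before quantification by TMTpro 16plex LC-MS/MS with equalised channel sums, K562 cells at 2×10^6 cells/mL were treated with 10 μM compound for 30 min, heated in aliquots for 3 min across 48°C-58°C, pooled, extracted in PBS with 0.5% NP-40 at 4°C, and centrifuged at 21,000xg for 90 min to give the soluble supernatant.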

filanesib = compound: CON(C)C(=O)N1N=C(c2cc(F)ccc2F)S[C@@]1(CCCN)c1ccccc1 [filanesib]
Procedure, shortened: as §1

zotarolimus = compound: CO[C@H]1C[C@@H]2CC[C@@H](C)[C@@](O)(O2)C(=O)C(=O)N2CCCC[C@H]2C(=O)O[C@H]([C@H](C)C[C@@H]2CC[C@H](n3cnnn3)[C@H](OC)C2)CC(=O)[C@H](C)/C=C(\C)[C@@H](O)[C@@H](OC)C(=O)[C@H](C)C[C@H](C)/C=C/C=C/C=C/1C [zotarolimus]
Procedure, shortened: as §1

idasanutlin = compound: COc1cc(C(=O)O)ccc1NC(=O)[C@@H]1N[C@@H](CC(C)(C)C)[C@](C#N)(c2ccc(Cl)cc2F)[C@H]1c1cccc(Cl)c1F [idasanutlin]
Procedure, shortened: as §1

alisertib = compound: COc1cc(Nc2ncc3c(n2)-c2ccc(Cl)cc2C(c2c(F)cccc2OC)=NC3)ccc1C(=O)O [alisertib]
Procedure, shortened: as §1

[2] = compound: COc1cc2nc(-c3cc(F)ccc3O)nc(N[C@@H]3CNC[C@H]3C(C)(C)O)c2cc1OC
Procedure, shortened: as §1

gefitinib = compound: COc1cc2ncnc(Nc3ccc(F)c(Cl)c3)c2cc1OCCCN1CCOCC1 [gefitinib]
Procedure, shortened: as §1

[3] = compound: COc1cccc2cc(-c3nc([C@H]4CC[C@H](C(=O)O)CC4)n4ncnc(N)c34)[nH]c12
Procedure, shortened: as §1

lapatinib = compound: CS(=O)(=O)CCNCc1ccc(-c2ccc3ncnc(Nc4ccc(OCc5cccc(F)c5)c(Cl)c4)c3c2)o1 [lapatinib]
Procedure, shortened: as §1

pictilisib = compound: CS(=O)(=O)N1CCN(Cc2cc3nc(-c4cccc5[nH]ncc45)nc(N4CCOCC4)c3s2)CC1 [pictilisib]
Procedure, shortened: as §1

[4] = compound: CS(=O)(=O)c1ccc(-c2cnc(N)c(C(=O)Nc3ccccc3)n2)cc1
Procedure, shortened: as §1

crizotinib = compound: C[C@@H](Oc1cc(-c2cnn(C3CCNCC3)c2)cnc1N)c1c(Cl)ccc(F)c1Cl [crizotinib]
Procedure, shortened: as §1

[5] = compound: C[C@H](C1=CC=C(C=C1)C(=O)NC2=C3C=CNC3=NC=C2)N
Procedure, shortened: as §1

duvelisib = compound: C[C@H](Nc1ncnc2nc[nH]c12)c1cc2cccc(Cl)c2c(=O)n1-c1ccccc1 [duvelisib]
Procedure, shortened: as §1

gandotinib = compound: Cc1cc(Nc2cc(CN3CCOCC3)c3nc(C)c(Cc4ccc(Cl)cc4F)n3n2)n[nH]1 [gandotinib]
Procedure, shortened: as §1

tozasertib = compound: Cc1cc(Nc2cc(N3CCN(C)CC3)nc(Sc3ccc(NC(=O)C4CC4)cc3)n2)n[nH]1 [tozasertib]
Procedure, shortened: as §1

[6] = compound: Cc1cc(SCc2sc(-c3ccc(C(F)(F)F)cc3)nc2C)ccc1OCC(=O)O
Procedure, shortened: as §1

doramapimod = compound: Cc1ccc(-n2nc(C(C)(C)C)cc2NC(=O)Nc2ccc(OCCN3CCOCC3)c3ccccc23)cc1 [doramapimod]
Procedure, shortened: as §1

ispinesib = compound: Cc1ccc(C(=O)N(CCCN)[C@@H](c2nc3cc(Cl)ccc3c(=O)n2Cc2ccccc2)C(C)C)cc1 [ispinesib]
Procedure, shortened: as §1

[7] = compound: C[C@@H]1COCCN1C2=NC(=NC(=C2)C3(CC3)S(=O)(=O)C)C4=C5C=CNC5=CC=C4
Procedure, shortened: as §1

Measured: log2 fold change

NFYB (UniProt P25208)
UniProt P25208, sequence (P25208 whole entry, looked up): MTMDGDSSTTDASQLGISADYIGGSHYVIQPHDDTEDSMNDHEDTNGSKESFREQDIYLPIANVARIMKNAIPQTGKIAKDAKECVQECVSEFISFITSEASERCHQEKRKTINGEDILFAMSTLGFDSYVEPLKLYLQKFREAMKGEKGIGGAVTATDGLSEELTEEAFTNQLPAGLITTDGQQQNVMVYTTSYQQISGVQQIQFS
inactive: [1] 0.245 | filanesib -0.036 | zotarolimus -0.024 | idasanutlin 0.066 | alisertib -0.097 | [2] -0.047 | gefitinib 0.039 | [3] 0.02 | lapatinib 0.078 | pictilisib -0.155 | [4] -0.004 | crizotinib 0.069 | [5] -0.084 | duvelisib -0.123 | gandotinib 0.011 | tozasertib 0.085 | [6] -0.124 | doramapimod -0.028 | ispinesib 0.168

MIS12 (UniProt Q9H081)
inactive: [1] 0.079 | filanesib 0.004 | zotarolimus 0.077 | idasanutlin -0.011 | alisertib 0.06 | [2] 0.035 | gefitinib 0.026 | [3] 0.032 | lapatinib -0.048 | pictilisib -0.005 | [4] 0.016 | crizotinib -0.064 | [7] -0.03 | [5] -0.099 | duvelisib 0.037 | gandotinib -0.012 | tozasertib 0.153 | [6] 0.009 | doramapimod -0.019 | ispinesib -0.034

NME7 (UniProt Q9Y5B8)
UniProt Q9Y5B8, sequence (Q9Y5B8 whole entry, looked up): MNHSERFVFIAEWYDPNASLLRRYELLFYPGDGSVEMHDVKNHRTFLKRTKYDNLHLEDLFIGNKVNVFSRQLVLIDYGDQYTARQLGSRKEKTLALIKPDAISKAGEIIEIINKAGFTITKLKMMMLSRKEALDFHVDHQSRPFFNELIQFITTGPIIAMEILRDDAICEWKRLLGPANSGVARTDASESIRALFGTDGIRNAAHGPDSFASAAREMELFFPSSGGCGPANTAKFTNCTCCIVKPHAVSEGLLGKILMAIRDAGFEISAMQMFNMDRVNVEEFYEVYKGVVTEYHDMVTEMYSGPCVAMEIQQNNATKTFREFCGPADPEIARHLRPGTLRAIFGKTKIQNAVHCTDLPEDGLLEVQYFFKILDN
inactive: [1] -0.1 | filanesib 0.124 | zotarolimus 0.058 | idasanutlin -0.041 | alisertib 0.054 | [2] 0.015 | [3] -0.077 | lapatinib -0.046 | pictilisib 0.071 | [4] -0.187 | crizotinib -0.136 | [7] -0.027 | [5] 0.046 | duvelisib -0.031 | gandotinib -0.091 | tozasertib 0.068 | [6] 0.056 | doramapimod 0.033 | ispinesib -0.117

MRFAP1 (UniProt Q9Y605)
UniProt Q9Y605, sequence (Q9Y605 whole entry, looked up): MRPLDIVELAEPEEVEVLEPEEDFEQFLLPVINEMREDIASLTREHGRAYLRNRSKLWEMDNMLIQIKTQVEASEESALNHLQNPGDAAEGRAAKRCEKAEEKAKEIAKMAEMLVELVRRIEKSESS
inactive: [1] 0.015 | filanesib -0.012 | zotarolimus -0.018 | idasanutlin 0.173 | alisertib -0.435 | [2] -0.154 | gefitinib -0.036 | [3] 0.157 | lapatinib -0.093 | pictilisib -0.01 | [4] -0.066 | crizotinib -0.142 | [5] -0.048 | duvelisib 0.072 | gandotinib -0.014 | tozasertib 0.027 | [6] -0.023 | doramapimod 0.045 | ispinesib 0.016

MINK1 (UniProt Q8N4C8)
inactive: [1] -0.054 | filanesib -0.003 | zotarolimus 0.014 | idasanutlin 0.013 | alisertib -0.042 | [2] -0.064 | [3] 0.024 | lapatinib 0.024 | pictilisib -0.019 | [4] 0.032 | crizotinib -0.207 | [7] -0.038 | [5] -0.067 | duvelisib 0.022 | gandotinib -0.024 | tozasertib -0.149 | [6] 0.073 | doramapimod -0.035 | ispinesib -0.032

NA, A0A2R8Y3M9
inactive: [1] -0.086 | filanesib 0.079 | zotarolimus -0.419 | idasanutlin 0.279 | [2] -0.123 | gefitinib -0.168 | lapatinib -0.037 | pictilisib -0.35 | [4] -0.084 | crizotinib 0.013 | [5] -0.011 | duvelisib -0.299 | gandotinib -0.099 | [6] -0.107 | doramapimod -0.008 | ispinesib -0.125

NECTIN2 isoform 2 (UniProt Q92692)
UniProt Q92692, sequence (Q92692 whole entry, looked up): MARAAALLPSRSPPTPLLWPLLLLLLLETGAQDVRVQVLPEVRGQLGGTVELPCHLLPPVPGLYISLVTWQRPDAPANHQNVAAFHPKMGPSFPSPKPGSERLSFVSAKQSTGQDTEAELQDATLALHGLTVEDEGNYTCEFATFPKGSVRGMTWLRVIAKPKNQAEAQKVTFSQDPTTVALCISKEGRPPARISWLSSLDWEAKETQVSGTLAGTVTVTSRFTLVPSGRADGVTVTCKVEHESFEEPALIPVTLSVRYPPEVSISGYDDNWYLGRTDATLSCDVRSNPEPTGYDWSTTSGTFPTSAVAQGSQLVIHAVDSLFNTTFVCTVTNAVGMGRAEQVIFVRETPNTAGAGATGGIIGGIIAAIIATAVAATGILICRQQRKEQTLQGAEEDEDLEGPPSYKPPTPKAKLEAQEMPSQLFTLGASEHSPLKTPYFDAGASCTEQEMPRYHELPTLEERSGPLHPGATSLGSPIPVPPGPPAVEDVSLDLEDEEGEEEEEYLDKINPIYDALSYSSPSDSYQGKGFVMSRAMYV
inactive: [1] 0.106 | filanesib 0.094 | idasanutlin 0.061 | alisertib -0.016 | gefitinib -0.048 | [3] 0.093 | pictilisib -0.368 | [4] -0.059 | crizotinib 0.062 | [7] -0.2 | duvelisib -0.248 | gandotinib -0.206 | [6] -0.149 | doramapimod -0.086 | ispinesib 0.198

NDFIP1 (UniProt Q9BT67)
UniProt Q9BT67, sequence (Q9BT67 whole entry, looked up): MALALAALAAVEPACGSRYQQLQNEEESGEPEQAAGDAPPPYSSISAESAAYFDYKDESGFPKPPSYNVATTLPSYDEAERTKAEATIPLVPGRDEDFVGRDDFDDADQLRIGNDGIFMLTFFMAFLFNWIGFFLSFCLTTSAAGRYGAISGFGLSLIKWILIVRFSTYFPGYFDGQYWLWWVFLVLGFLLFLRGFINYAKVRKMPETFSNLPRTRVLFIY
inactive: [1] 0.051 | filanesib -0.134 | zotarolimus 0.106 | idasanutlin -0.034 | alisertib -0.105 | gefitinib -0.155 | [3] -0.14 | pictilisib 0.228 | [4] 0.349 | crizotinib -0.004 | [7] 0.045 | [5] -0.167 | duvelisib 0.039 | gandotinib 0.052 | tozasertib 0.046 | [6] 0.08 | doramapimod -0.068 | ispinesib 0.015

NA isoform 3 (UniProt Q4G0T1)
inactive: [1] -0.007 | filanesib 0.049 | zotarolimus 0.044 | idasanutlin 0.052 | alisertib -0.09 | [2] 0.039 | gefitinib 0.016 | [3] 0.106 | lapatinib 0.112 | [4] 0.023 | crizotinib -0.004 | [5] -0.157 | duvelisib 0.042 | tozasertib 0.005 | [6] -0.001 | doramapimod 0.077 | ispinesib -0.099

NCOA5 (UniProt Q9HCD5)
UniProt Q9HCD5, sequence (Q9HCD5 whole entry, looked up): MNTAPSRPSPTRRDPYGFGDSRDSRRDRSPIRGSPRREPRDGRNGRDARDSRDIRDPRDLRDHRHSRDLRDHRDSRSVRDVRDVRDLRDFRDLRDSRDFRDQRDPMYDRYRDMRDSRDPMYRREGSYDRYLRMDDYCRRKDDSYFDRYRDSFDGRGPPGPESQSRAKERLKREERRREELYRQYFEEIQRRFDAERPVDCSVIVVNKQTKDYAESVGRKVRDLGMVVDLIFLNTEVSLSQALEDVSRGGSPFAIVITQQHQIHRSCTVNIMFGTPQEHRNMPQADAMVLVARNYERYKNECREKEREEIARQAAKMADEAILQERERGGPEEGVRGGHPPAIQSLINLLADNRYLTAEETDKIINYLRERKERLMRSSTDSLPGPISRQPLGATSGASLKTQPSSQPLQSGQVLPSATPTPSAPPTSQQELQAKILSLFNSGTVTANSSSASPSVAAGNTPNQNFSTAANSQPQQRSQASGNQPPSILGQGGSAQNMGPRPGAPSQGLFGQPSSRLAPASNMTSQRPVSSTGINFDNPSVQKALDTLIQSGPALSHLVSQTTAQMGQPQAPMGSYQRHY
inactive: [1] 0.046 | filanesib 0.209 | [2] 0.04 | gefitinib 0.145 | lapatinib 0.047 | pictilisib -0.043 | [4] -0.005 | crizotinib -0.131 | duvelisib -0.155 | gandotinib 0.05 | [6] 0.052 | doramapimod 0.168 | ispinesib 0.02

MXRA7 isoform 3 (UniProt P84157)
UniProt P84157, sequence (P84157 whole entry, looked up): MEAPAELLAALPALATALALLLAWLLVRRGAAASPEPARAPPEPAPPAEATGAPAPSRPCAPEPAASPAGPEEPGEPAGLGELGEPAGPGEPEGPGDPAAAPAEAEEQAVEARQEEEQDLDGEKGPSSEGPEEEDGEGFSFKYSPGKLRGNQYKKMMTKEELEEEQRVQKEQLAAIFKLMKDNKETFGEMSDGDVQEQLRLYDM
inactive: [2] 0.077 | lapatinib -0.27 | ispinesib -0.092

MTHFD1, A0A384N5Y3
MTHFD1, A0A384N5Y3, sequence (A0A384N5Y3 whole entry, looked up): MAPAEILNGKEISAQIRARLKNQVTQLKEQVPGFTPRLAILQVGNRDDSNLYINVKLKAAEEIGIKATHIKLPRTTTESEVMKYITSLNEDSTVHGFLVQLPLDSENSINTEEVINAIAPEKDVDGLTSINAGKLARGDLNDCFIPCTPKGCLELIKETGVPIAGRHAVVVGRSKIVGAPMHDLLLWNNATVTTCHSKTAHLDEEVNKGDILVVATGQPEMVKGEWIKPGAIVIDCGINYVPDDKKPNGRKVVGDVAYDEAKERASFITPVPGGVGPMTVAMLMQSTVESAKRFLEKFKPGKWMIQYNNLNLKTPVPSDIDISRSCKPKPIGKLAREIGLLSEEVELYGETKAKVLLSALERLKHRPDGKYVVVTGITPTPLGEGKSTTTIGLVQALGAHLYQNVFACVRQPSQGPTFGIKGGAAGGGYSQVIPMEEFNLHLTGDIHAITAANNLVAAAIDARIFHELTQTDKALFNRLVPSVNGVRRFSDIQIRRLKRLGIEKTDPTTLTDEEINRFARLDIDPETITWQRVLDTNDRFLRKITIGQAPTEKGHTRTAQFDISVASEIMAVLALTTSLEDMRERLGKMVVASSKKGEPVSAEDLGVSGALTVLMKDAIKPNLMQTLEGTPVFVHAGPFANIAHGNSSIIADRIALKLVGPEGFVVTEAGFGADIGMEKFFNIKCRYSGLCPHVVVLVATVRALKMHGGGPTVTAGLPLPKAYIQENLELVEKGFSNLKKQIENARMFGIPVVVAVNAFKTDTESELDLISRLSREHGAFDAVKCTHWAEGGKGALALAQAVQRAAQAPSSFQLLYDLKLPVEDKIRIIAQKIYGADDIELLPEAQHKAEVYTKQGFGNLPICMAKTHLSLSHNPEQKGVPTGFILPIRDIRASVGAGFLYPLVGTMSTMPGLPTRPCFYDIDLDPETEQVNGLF
inactive: filanesib -0.025 | zotarolimus -0.032 | idasanutlin 0.024 | alisertib -0.011 | [2] 0.055 | gefitinib 0.075 | [3] 0.001 | lapatinib -0.016 | pictilisib 0.107 | [4] 0.109 | [7] 0.117 | [5] -0.008 | duvelisib 0.108 | gandotinib -0.036 | tozasertib -0.11 | [6] 0.081 | ispinesib -0.082

MMADHC (UniProt Q9H3L0)
UniProt Q9H3L0, sequence (Q9H3L0 whole entry, looked up): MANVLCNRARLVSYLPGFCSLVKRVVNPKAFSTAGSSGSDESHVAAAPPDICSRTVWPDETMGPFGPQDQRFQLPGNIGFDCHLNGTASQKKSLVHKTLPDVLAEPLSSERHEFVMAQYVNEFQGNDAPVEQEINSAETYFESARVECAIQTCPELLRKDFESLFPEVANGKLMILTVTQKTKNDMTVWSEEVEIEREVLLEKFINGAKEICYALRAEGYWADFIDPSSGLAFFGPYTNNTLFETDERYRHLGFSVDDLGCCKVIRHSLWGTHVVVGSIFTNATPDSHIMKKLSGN
inactive: [1] -0.031 | zotarolimus 0.102 | idasanutlin -0.135 | alisertib 0.006 | [2] 0.056 | gefitinib 0.305 | [3] 0.013 | lapatinib 0.176 | pictilisib -0.114 | crizotinib 0.065 | [5] 0.093 | duvelisib 0.007 | gandotinib -0.087 | tozasertib -0.001 | [6] 0.084 | doramapimod 0.099 | ispinesib -0.038

OVCA2 (UniProt Q8WZ82)
UniProt Q8WZ82, sequence (Q8WZ82 whole entry, looked up): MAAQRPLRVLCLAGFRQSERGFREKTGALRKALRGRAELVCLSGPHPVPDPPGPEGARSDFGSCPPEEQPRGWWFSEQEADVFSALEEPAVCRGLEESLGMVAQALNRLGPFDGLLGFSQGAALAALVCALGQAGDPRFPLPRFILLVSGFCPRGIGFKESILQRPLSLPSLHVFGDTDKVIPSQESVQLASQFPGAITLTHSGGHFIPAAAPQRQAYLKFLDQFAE
inactive: [1] -0.206 | idasanutlin -0.023 | alisertib 0.102 | [2] 0.201 | gefitinib -0.143 | [3] -0.318 | lapatinib -0.014 | pictilisib -0.176 | crizotinib 0.064 | gandotinib -0.232 | doramapimod -0.186 | ispinesib 0.026

NOS1AP (UniProt O75052)
UniProt O75052, sequence (O75052 whole entry, looked up): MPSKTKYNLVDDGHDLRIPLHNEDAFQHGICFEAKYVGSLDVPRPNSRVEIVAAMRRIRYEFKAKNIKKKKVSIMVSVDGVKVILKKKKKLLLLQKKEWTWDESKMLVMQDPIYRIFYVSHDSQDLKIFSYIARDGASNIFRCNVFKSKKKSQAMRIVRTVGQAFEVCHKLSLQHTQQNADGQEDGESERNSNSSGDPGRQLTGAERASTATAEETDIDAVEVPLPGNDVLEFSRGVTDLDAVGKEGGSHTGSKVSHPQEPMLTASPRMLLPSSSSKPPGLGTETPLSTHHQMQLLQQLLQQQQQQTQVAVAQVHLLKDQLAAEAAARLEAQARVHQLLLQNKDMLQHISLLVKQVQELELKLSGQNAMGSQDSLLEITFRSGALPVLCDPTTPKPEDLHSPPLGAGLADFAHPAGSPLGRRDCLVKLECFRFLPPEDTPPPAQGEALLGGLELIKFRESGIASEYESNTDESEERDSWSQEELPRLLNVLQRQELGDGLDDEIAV
inactive: zotarolimus -0.098 | alisertib 0.353 | [2] -0.09 | [3] -0.118 | lapatinib -0.1 | [7] 0.101 | [5] 0.237 | tozasertib -0.164 | ispinesib -0.279

NASP isoform 2 (UniProt P49321)
inactive: alisertib -0.129 | [3] -0.58

MYO19 (UniProt Q96H55)
active: pictilisib 0.567
inactive: [1] -0.083 | zotarolimus 0.071 | idasanutlin -0.116 | [2] 0.081 | gefitinib 0.024 | lapatinib 0.276 | crizotinib 0.047 | [7] -0.215 | [5] 0.491 | duvelisib -0.07 | gandotinib -0.081 | [6] 0.158 | doramapimod 0.066 | ispinesib -0.065

MOB2 isoform 3 (UniProt Q70IA6)
UniProt Q70IA6, sequence (Q70IA6 whole entry, looked up): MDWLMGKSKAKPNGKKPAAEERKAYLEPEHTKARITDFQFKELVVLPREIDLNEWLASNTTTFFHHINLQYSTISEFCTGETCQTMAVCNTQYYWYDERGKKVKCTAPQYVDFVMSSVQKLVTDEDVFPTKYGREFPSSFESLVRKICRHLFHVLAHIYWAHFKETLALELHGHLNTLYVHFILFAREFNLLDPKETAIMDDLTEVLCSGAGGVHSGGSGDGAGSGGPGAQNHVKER
inactive: zotarolimus 0.205 | alisertib -0.066 | [2] -0.184 | gefitinib 0.051 | [3] 0.02 | lapatinib 0.025 | pictilisib 0.06 | [7] -0.166 | [5] 0.044 | gandotinib -0.093 | tozasertib -0.1 | ispinesib -0.025

NKAP (UniProt Q8N5F7)
UniProt Q8N5F7, sequence (Q8N5F7 whole entry, looked up): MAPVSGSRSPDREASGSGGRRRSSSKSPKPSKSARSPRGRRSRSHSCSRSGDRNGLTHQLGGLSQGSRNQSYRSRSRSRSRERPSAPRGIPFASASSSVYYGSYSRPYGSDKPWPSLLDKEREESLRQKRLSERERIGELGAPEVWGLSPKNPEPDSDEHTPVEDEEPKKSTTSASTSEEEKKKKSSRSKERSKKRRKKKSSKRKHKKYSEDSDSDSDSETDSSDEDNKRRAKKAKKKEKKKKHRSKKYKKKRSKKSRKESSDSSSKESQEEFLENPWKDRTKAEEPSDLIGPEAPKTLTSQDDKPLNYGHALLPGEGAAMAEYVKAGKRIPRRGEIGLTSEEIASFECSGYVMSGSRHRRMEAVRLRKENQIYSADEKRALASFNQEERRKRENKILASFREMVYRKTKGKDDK
inactive: [1] -0.005 | zotarolimus 0.112 | idasanutlin 0.115 | alisertib 0.037 | [2] -0.051 | gefitinib -0.029 | [3] -0.13 | lapatinib 0.09 | pictilisib -0.013 | crizotinib -0.113 | [7] -0.118 | [5] 0.013 | duvelisib 0.016 | gandotinib 0.041 | tozasertib 0.039 | [6] -0.034 | doramapimod 0.042 | ispinesib 0.001
